# DT40 TDP1 no CPT = qHTS for Inhibitors of human tyrosyl-DNA phosphodiesterase 1 (TDP1): qHTS in cells in absence of CPT; DT40 Tdp1-/- hTDP1 cells, no CPT, ATP luminescence, 48 h; Potency, µM (series often up to 46.2 µM), for inactives: top-dose activity change, negative = growth inhibition, actives largely listed as inhibitors; 420,000 tested, 15% active; further: potency means the concentration at half of the fitted maximal effect; on the % scale 0 is the no-effect control and ±100 the full control effect; nearly all actives have a fitted effect of over 55% in size
#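 Seeded 400 DT40-hTDP1 cells/well (vehicle DMSO, no 20 nM CPT); pinned compounds; ≥48 hr at 37 °C; CellTiter-Glo luminescence as viability measure.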
# IL-1B inflam inh = qHTS for Inhibitors of Inflammasome Signaling: IL-1-beta AlphaLISA Primary Screen; THP-1 LPS/ATP IL-1B secretion, AlphaLISA, 16 h; active compounds read low; activity change, % at 57.5 µM; 360,000 tested, 4.7% active; in the data active means activity change below about -50%; inconclusive means mostly about -30% to -49%; further: on the % scale 0 is the no-effect control and ±100 the full control effect
#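 Secreted IL-1B measured by AlphaLISA bead assay after 16 h compound exposure of THP-1 cells; compounds (final up to 57.5 uM) added 1 h before LPS (250 ng/mL) and ATP (1.25 mM) stimulation; lower signal means less secretion.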
# HepG2 tox-1 = qHTS for Inhibitors of TGF-b: Cytotox Counterscreen; HepG2 CAGA-GFP viability, ATP luminescence, 18 h; Potency, µM (titrated, usually from 46.1 µM), for the others: at the highest dose activity change, negative = cytotoxicity, most hits filed as cytotoxic; 410,000 tested, 0.76% active; AID 588856, 2011; further: potency means the concentration at half of the fitted maximal effect
#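 CellTiter-Glo luminescence gave cytotoxicity after 18 hours at 37 degrees C. The cells were HepG2 CAGA-GFP in 1% FBS DMEM, stimulated with 500 pg/mL TGF-beta after compound addition. %Activity was normalised to no-cell wells (complete cell-killing) and DMSO (no toxicity), and curves were fitted and classified.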
# TDP1 inh = qHTS Assay for Inhibitors of Tyrosyl-DNA Phosphodiesterase (TDP1). Tyrosyl-DNA phosphodiesterase 1 (Homo sapiens), Q9NUW8. recombinant TDP1, AlphaScreen DNA substrate cleavage. Potency, µM (top dose mostly 130 µM), for inactives: at the highest dose activity change, negative = inhibition, most hits filed as inhibitors. 350,000 tested, 0.28% active; further: potency means the concentration at half of the fitted maximal effect; on the % scale 0 is the no-effect control and ±100 the full control effect; nearly all actives have a fitted effect of over 40% in size
# Target sequence (Q9NUW8 whole entry, looked up): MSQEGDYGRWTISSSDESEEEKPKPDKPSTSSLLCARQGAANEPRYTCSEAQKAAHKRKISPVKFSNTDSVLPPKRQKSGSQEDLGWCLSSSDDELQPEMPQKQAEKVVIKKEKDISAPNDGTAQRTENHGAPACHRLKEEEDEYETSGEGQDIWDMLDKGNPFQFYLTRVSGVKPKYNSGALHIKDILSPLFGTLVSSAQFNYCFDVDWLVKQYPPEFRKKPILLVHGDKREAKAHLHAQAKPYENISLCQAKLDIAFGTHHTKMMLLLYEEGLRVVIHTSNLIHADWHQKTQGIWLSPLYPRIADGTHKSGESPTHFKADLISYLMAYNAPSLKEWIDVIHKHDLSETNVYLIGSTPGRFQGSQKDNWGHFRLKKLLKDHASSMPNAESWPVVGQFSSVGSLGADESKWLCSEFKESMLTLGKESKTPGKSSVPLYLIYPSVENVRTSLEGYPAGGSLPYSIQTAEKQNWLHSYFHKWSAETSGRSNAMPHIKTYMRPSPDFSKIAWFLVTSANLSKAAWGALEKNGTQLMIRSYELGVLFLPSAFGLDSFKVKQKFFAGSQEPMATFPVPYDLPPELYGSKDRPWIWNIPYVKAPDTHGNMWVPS
#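 AlphaScreen read-out: signal falls as enzyme removes the 3' tyrosine-FITC from a 5'-biotinylated DNA oligo (15 nM, 5 min, RT). Enzyme was E. coli-made recombinant Tdp1 at 1 nM, exposed to compound for 15 min beforehand; beads 10 ug/ml, 10 min.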
# DT40 TDP1 CPT = qHTS for Inhibitors of human tyrosyl-DNA phosphodiesterase 1 (TDP1): qHTS in cells in presence of CPT. chicken DT40 Tdp1-/-;hTDP1 cells + 20 nM CPT, ATP luminescence, 48 h. AID 686979, 2013. Potency, µM (titrated, usually from 46.2 µM), without a hit: at the top dose activity change, negative = growth inhibition, actives largely listed as inhibitors. 420,000 tested, 12% active; further: potency means the concentration at half of the fitted maximal effect; on the % scale 0 is the no-effect control and ±100 the full control effect; nearly all actives have a fitted effect of over 55% in size
#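 Chicken DT40 Tdp1-/- cells stably complemented with human TDP1 were seeded at 400 cells/well in medium containing 20 nM camptothecin, exposed to pin-transferred compounds, and grown at 37 °C for at least 48 hr. Viability was read as ATP luminescence.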
# TGFb SMAD3 inh = qHTS for Inhibitors of TGF-b; Potency, µM (top dose mostly 46.1 µM), for inactives: at the top dose activity, negative = inhibition, most hits filed as inhibitors; AID 588855, 2011; HepG2 CAGA-GFP TGF-b/SMAD3 reporter, GFP fluorescence, 18 h; TGF-beta stimulated, 500 pg/mL final; 410,000 tested, 1.2% active; further: potency means the concentration at half of the fitted maximal effect; on the % scale 0 is the no-effect control and ±100 the full control effect; nearly all actives have a fitted effect of over 65% in size
#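 Inhibition was scored as loss of TGF-beta-induced (500 pg/mL final, 18 hours, 37 degrees C) GFP in HEPG2 cells carrying a CAGA-GFP reporter, in DMEM with 1% FBS. Well GFP was summed per cell; Activity was normalised to unstimulated and stimulated DMSO wells, then concentration-response fitting.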
# TGFb confirm = qHTS for Inhibitors of TGF-b: Confirmation of Cherry Picks. shares compounds with TGFb SMAD3 inh. 1,600 tested, 63% active. Potency, µM (doses to about 46.1 µM), for inactives: top-dose activity, negative = inhibition, actives largely listed as inhibitors. AID 720534, 2013. HepG2 CAGA-GFP TGF-b reporter, GFP fluorescence, 18 h; cells stimulated with TGF-beta, 500 pg/mL; further: potency means the concentration at half of the fitted maximal effect; on the % scale 0 is the no-effect control and ±100 the full control effect; nearly all actives have a fitted effect of over 65% in size
# HepG2 tox-2 = qHTS for Inhibitors of TGF-b: Cytotox Counterscreen for Cherry Picks; AID 720535, 2013; Potency, µM (titrated, usually from 46.1 µM), for inactives: at the top dose activity, negative = cytotoxicity, usual class: inhibitors; 1,600 tested, 27% active; HepG2 CAGA-GFP viability, ATP luminescence, 18 h; cells stimulated with TGF-beta, 500 pg/mL; shares compounds with TGFb SMAD3 inh; further: potency means the concentration at half of the fitted maximal effect; on the % scale 0 is the no-effect control and ±100 the full control effect; nearly all actives have a fitted effect of over 70% in size
# TGFb CCL64 inh = qHTS for Inhibitors of TGF-b: CCL64 Cells Orthogonal Assay for Cherry Picks. Potency, µM (titrated, usually from 46.1 µM), for the others: at the top dose activity, negative = inhibition, usual class: inhibitors. shares compounds with TGFb SMAD3 inh. CCL64 CAGA-GFP reporter, TGF-b stimulated, GFP fluorescence, 18 h. 1,600 tested, 41% active; further: potency means the concentration at half of the fitted maximal effect; nearly all actives have a fitted effect of over 65% in size
# COP TGFb inh = qHTS for Inhibitors of TGF-b: Hit Validation in HepG2 Cells using COP promoter | shares compounds with TGFb SMAD3 inh | HepG2 COP-GFP TGF-b reporter, GFP fluorescence, 18 h; cells stimulated by added recombinant TGF-beta | Potency, µM (highest dose often 46.1 µM), inactives show top-dose activity, negative = inhibition, actives largely listed as inhibitors | 1,600 tested, 3% active | AID 720537, 2013; further: potency means the concentration at half of the fitted maximal effect; nearly all actives have a fitted effect of over 70% in size
# * marks the source's active call; other numbers are inactive results; ? = inconclusive; . = not tested or not shown; [ ] = dose if it differs, or a comment. In the library only some 18% were active in any assay of this set; here they are far more common. Unless noted, the call rests on the fitted dose curve; in most records, active means well fitted curve in the direction sought with a large enough effect; inconclusive means small, poorly fitted or top-dose-only effect, or another doubt; inactive means no such curve, though single readings can be large; an effect the other way counts as inactive or inconclusive.
SMILES,DT40 TDP1 no CPT,IL-1B inflam inh,HepG2 tox-1,TDP1 inh,DT40 TDP1 CPT,TGFb SMAD3 inh,TGFb confirm,HepG2 tox-2,TGFb CCL64 inh,COP TGFb inh
CC(C)C[C@H]1CN([C@@H](CC(C)C)CN2CCC[C@@H]2CN2C(=S)NC[C@@H]2Cc2ccc(O)cc2)C(=S)N1CCc1ccccc1,9.2µM*,?,-20%,.,13µM*,10µM*,13µM*,?,16µM*,54%
Oc1ccc(C[C@H]2CNC(=S)N2C[C@H]2CCCN2C[C@H](Cc2ccccc2)N2C[C@H](Cc3ccc(O)cc3)N(CC3CCCCCC3)C2=S)cc1,16µM*,0,-112%,.,15µM*,7.1µM*,23µM*,?,13µM*,51%
O=C(Nc1ccc(N2CCOCC2)cc1)c1ccc([N+](=O)[O-])o1,12µM*,-96*,-61%,-5%,5.2µM*,5.6µM*,12µM*,23µM*,?,13%
C=CC(=O)Nc1cccc(Oc2ccnc(Nc3ccc(N4CCN(C)CC4)cc3)n2)c1,16µM*,-101*,-10%,.,?,13µM*,15µM*,23µM*,12µM*,22%
COc1ccc(C[C@@H]2CN3C(=NC[C@@H]3Cc3ccc(O)cc3)N2C[C@H](C)NC(=O)CCC2CCCCC2)cc1,5.2µM*,?,-22%,.,5.8µM*,13µM*,-86%,?,?,106%
O=C(Nc1ccc(N2CCN(c3ncccc3C(F)(F)F)CC2)nc1)c1cccs1,21µM*,-101*,-56%,10%,18µM*,4µM*,?,?,?,79%
O=C(c1ccc(Cl)cc1)N1CCN(c2cccc3[nH]ccc23)CC1,-24%,9,-17%,5%,-7%,3%,.,.,.,.
CCc1ccc(OCC(=O)Nc2ccc(-c3cc4ccccc4oc3=O)c(OC)c2)cc1,7.3µM*,7,-5%,-8%,6.5µM*,?,?,-13%,9%,12%
O=c1c2cn[nH]c2nc(SCc2ccccc2F)n1-c1ccc(Br)cc1,?,-149*,16µM*,8%,?,10µM*,?,?,?,77%
CCCCCC(=O)O[C@@]1(C(C)=O)CCC2C3CCC4=CC(=O)CC[C@@]4(C)C3CC[C@]21C (some centres undefined),?,.,.,-9%[56.1 µM],?,.,.,.,.,.
CCOc1ccc(CCN2C(=S)N([C@@H](Cc3ccc(O)cc3)CN3CCC[C@@H]3CN3C(=S)NC[C@@H]3CC(C)C)C[C@@H]2CC(C)C)cc1,21µM*,-59*,-10%,.,16µM*,4.5µM*,?,-19%,16µM*,21%
O=C(CCN1C(=O)c2ccc([N+](=O)[O-])cc2C1=O)Nc1ccccc1C(=O)O,-17%,-5,-6%,.,-2%,0%,.,.,.,.
Cc1ccc(Cl)cc1NC(=O)CCc1c(C)nc2c3cccnc3nn2c1C,?,.,-6%,9%,?,2%,.,.,.,.
O=C(O)c1cc(-c2ccccc2)nn1Cc1ccccc1,-19%,.,-9%,-7%,7%,-1%,.,.,.,.
O=C(Nc1ccc(F)cc1)Nc1csc2ccccc12,23µM*,.,-27%,.,23µM*,14µM*,?,?,?,23%
Cc1ccc(CCNC(=O)c2ccc(NC(=O)N3CC(C)Sc4ccccc43)cc2)cc1 (centres undefined),?,.,-17%,-3%,?,-13%,.,.,.,.
Cc1cccc(C)c1NC(=O)CCCSc1nnc(-c2ccc(F)cc2)n1-c1ccccc1,?,-19,-37%,6%,?,7.9µM*,?,-25%,?,18%

# Bioassay records from PubChem BioAssay.
